According to the OligoGym collection:

These sequences were tested against FABP9 (assay: pooled miR-30 sensor sort-seq; sequence = guide strand). Settings: shRNA.
Also: reference of the scale not given here.

Sequence	sensor-assay potency score (higher = more potent)
TTAGTGTCCTGGAAAGAACTTT	-0.461
TTCTTTTGATTGTTGTCTCTTT	-0.11
TTTTGGACGTGAATCATTGAGC	-0.43
TTACATTCCACTACCATTTTTT	-0.986
TAGTGTCCTGGAAAGAACTTTC	-1.06
TTACTTTCCGGTTGTCTGCTGT	-0.00906
TTTACTTTCCGGTTGTCTGCTG	0.767

These sequences were tested against FAM103A1 in the same assay as above. Settings: shRNA.

Sequence	sensor-assay potency score (higher = more potent)
TACTAGCAAACATCTCTTCAAA	-1.05
AACATCTCTTCAAACTTTGGAA	-0.553
TCTACTAGCAAACATCTCTTCA	-0.435
ATAATGTCCATATTGCTGGGGA	-0.0469
TTTTCTGTGAATCTACTAGCAA	-0.323
TTGTCATTTTCTGTGAATCTAC	-0.838
ATCTACTAGCAAACATCTCTTC	-0.234
TTGTCTTGCAACCGATTGCCTC	-1.09
TTTCTGTGAATCTACTAGCAAA	-1.27
TGTCTGTTGTCTTGCAACCGAT	-1.2
TTCTTGTCTGTGTTGCGGGTAG	-0.368

The sequences below were run against FAM111A in the same assay as above. Settings: shRNA.

Sequence	sensor-assay potency score (higher = more potent)
TTTCCTTGTCTTTTAGCTCTTC	0.0612
TTTGAGATCATTTCTAATCAAG	-0.737
TATCTCTTTTCTGACAGCCTGG	-0.766
TTTCCAATCATCATTCTCCAGA	-0.625
TATGTGGTTATCTTCCTTCTGC	-0.217
TTCTAATTCATCAACTGGCTGG	0.174
TTGAGAGCCATATATAAGCTAC	-0.708
TTGTTCTCTCAACACACAGGTG	-0.868
TACTCTTTGATTCCTTCTGTGC	-0.506
TCTTTTCTCAACCTCAACCTGA	-0.463
TTCATATCTTGGTTTCTCCTGT	0.306
TTACATTTTTCATTGACTGAGT	-0.373

These sequences were tested against FAM113A in the same assay as above. Settings: shRNA.

Sequence	sensor-assay potency score (higher = more potent)
TTGTTGTGTAGCAGCTGCTGGA	-0.714
TTCCAGAACATCCTCAAGGTAC	-0.46
TTTCTGGAGCAAGAGCACCAGG	-1.16
TAGCTCTCCATTGAGCAGCGAC	-1.09
TAGCACTGTAGAAGTTCCCTTC	0.54
TTCAACCACATCCCGCCGCAGG	-1.27
TGGAAGTGGACCATGTCGCTTC	-0.111
TTGAGCAGCGACCATATCTGGA	-0.708
TCTCTCTGAGTGTCTGAGCCGC	-0.879
TTGATGATCACCAGGTCCGGGG	-0.983
